The text below walks through data of PubChem BioAssay (Tox21).

SMILES strings stand for the structures. Several values for one entry are separate records, joined by “and”; a condition that tells them apart may be missing. Identical values can stand only once. Results filed as inconclusive are left out. Activity calls are given as the source filed them. Unless noted, calls come from the whole dose curve; as a rule, active = well fitted curve in the direction sought with a large enough effect in the repeat runs; inconclusive = weak or mixed curves; inactive = no such curve, though single readings can be large; an effect the other way counts as inactive or inconclusive.

A short description of assay [1]: qHTS assay to identify aromatase inhibitors - cell viability counter screen (AID 743084).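 Note: cells stimulated with testosterone during compound exposure; nearly all actives have a fitted effect of over 55% in size.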 Note: potency is the fitted concentration of half-maximal effect.
Assay [2] addresses Aryl hydrocarbon receptor (Homo sapiens) (UniProt P35869). Nature of the assay: qHTS assay to identify small molecule that activate the aryl hydrocarbon receptor (AhR) signaling pathway (AID 743085).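 For activation: HG2L7.5c1 human HepG2 liver cells with stably integrated DRE-driven firefly reporter; series mostly up to about 70 µM.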 Note: nearly all actives have a fitted effect of over 15% in size. Note: potency is the fitted concentration of half-maximal effect. In short, it runs like this: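 Luminescence (ONE-Glo) from a dioxin-responsive-element luciferase reporter in HG2L7.5c1 HepG2 cells after 24 hr compound exposure at 37C; viability measured by CellTiter-Fluor fluorescence beforehand.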

A short description of assay [3]: qHTS assay to identify small molecule that activate the aryl hydrocarbon receptor (AhR) signaling pathway - cell viability counter screen (AID 743086). Note: nearly all actives have a fitted effect of over 45% in size. Note: potency is the fitted concentration of half-maximal effect. The gist of the method:
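Cytotoxicity counter screen: CellTiter-Fluor signal (30 min, 37 C) in 4000 HepG2 cells/well carrying the DRE-luciferase reporter, following 24 h compound exposure at 37 C.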

In assay [4] the target is Peroxisome proliferator-activated receptor gamma (Homo sapiens) (UniProt P37231). Nature of the assay: qHTS assay to identify small molecule agonists of the peroxisome proliferator-activated receptor gamma (PPARg) signaling pathway (AID 743094; active = well fitted activation curve with a large enough effect in the signal ratio in the repeat runs, not every such curve was filed as active; the % refers to the signal ratio). The gist of the method:
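GeneBLAzer PPARg UAS-bla HEK293H cells were plated, rested 5 h, then exposed to compounds for 17 h at 37C. Beta-lactamase activity was read by LiveBLAzer B/G FRET substrate fluorescence after 1 h at room temperature.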

A short description of assay [5]: qHTS assay to identify small molecule antagonists of the peroxisome proliferator-activated receptor gamma (PPARg) signaling pathway - cell viability counter screen (AID 743194). Note: nearly all actives have a fitted effect of over 55% in size. Note: potency is the fitted concentration of half-maximal effect. The note with it: Potency: co-treated with 50 nM rosiglitazone. The gist of the method: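 Viability was measured as CellTiter-Glo luminescence in GeneBLAzer PPARg UAS-bla HEK293H cells. These cells had been exposed 17 h at 37 C to compounds together with rosiglitazone at 50 nM final, with the beta-lactamase readout taken in the same wells.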
On the technique in general: qHTS replaces the single test concentration by a dilution series.

The nature of assay [6]: qHTS assay for small molecule agonists of the antioxidant response element (ARE) signaling pathway (AID 743202; active = well fitted activation curve with a large enough effect in the signal ratio in the repeat runs, not every such curve was filed as active; the % refers to the signal ratio; note: potency is the fitted concentration of half-maximal effect). The gist of the method: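 An ARE-responsive beta-lactamase gene stably integrated in HepG2 cells serves as reporter. After 5 h plating and 16 h compound incubation at 37 C, fluorescence of the B/G FRET substrate was measured.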
Assay [7] can be described thus: qHTS assay for small molecule activators of the heat shock response signaling pathway - cell viability counter screen (AID 743209). Note: nearly all actives have a fitted effect of over 50% in size. Note: potency is the fitted concentration of half-maximal effect. In short, it runs like this: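 HSE-bla HeLa cells plated overnight, then exposed to Tox21 compounds (23 nL in DMSO) for 5 h at 37 C. After the bla reporter read, CellTiter-Glo was added in the same wells and luminescence read after 30 min at room temperature.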

A short description of assay [8]: qHTS assay for small molecule activators of the heat shock response signaling pathway (AID 743210; active = well fitted activation curve with a large enough effect in the signal ratio in the repeat runs, with a control signal flat, not every such curve was filed as active; the % refers to the signal ratio; note: potency is the fitted concentration of half-maximal effect;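 for activation: HeLa cells with beta-lactamase reporter driven by heat shock elements; series mostly up to about 63 µM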). In short, it runs like this:
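In HSE-bla HeLa cells, 5 h compound incubation (37 C) precedes addition of LiveBLAzer B/G substrate; after 2.5 h at room temperature, fluorescence intensity indicates reporter induction.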

Assay [9] is described as follows: qHTS assay to identify small molecule agonists of the peroxisome proliferator-activated receptor delta (PPARd) signaling pathway - cell viability counter screen (AID 743211). Note: nearly all actives have a fitted effect of over 55% in size. The gist of the method: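 Viability was measured as CellTiter-Glo luminescence (30 min, room temperature) in the same wells as the beta-lactamase readout. GeneBLAzer PPARd UAS-bla HEK293H cells received compound after 5 h plating and were incubated 17 h at 37 C.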

Assay [10] deals with Peroxisome proliferator-activated receptor delta (Homo sapiens) (UniProt Q03181). Nature of the assay: qHTS assay to identify small molecule agonists of the peroxisome proliferator-activated receptor delta (PPARd) signaling pathway (AID 743212; calls by dose curve). In short, it runs like this:
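HEK293H UAS-bla reporter cells, human PPARd system; compounds delivered in DMSO after 5 h plating, then at 37 C. Beta-lactamase FRET read, 2 h RT substrate step.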

Assay [11] in a line: qHTS assay to identify small molecule antagonists of the peroxisome proliferator-activated receptor delta (PPARd) signaling pathway - cell viability counter screen (AID 743213). Note: nearly all actives have a fitted effect of over 50% in size. Note: potency is the fitted concentration of half-maximal effect. The gist of the method:
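HEK293H PPARd UAS-bla cells, 5 h pre-incubation, compound + L165041 300 nM final, 17 h 37 C; B/G FRET substrate 2 h RT; then CellTiter-Glo 30 min RT, luminescence.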

Assay [12] has as its target Peroxisome proliferator-activated receptor delta (Homo sapiens) (UniProt Q03181). Nature of the assay: qHTS assay to identify small molecule antagonists of the peroxisome proliferator-activated receptor delta (PPARd) signaling pathway (AID 743215; active = well fitted inhibition curve with a large enough effect in the signal ratio in the repeat runs, not every such curve was filed as active; the % refers to the signal ratio;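 note: cells stimulated with agonist L165041 at 300 nM final during compound exposure; series mostly up to about 62 µM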). The gist of the method: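 PPARd-bla HEK293H cells (UAS-bla reporter) preincubated 5 h, then given compound plus 300 nM final L165041 agonist for 17 h at 37 C. Beta-lactamase activity read by LiveBLAzer B/G FRET substrate fluorescence after 2 h at room temperature.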

Assay [13] can be described thus: qHTS assay to identify small molecule agonists of the farnesoid-X-receptor (FXR) signaling pathway - cell viability counter screen (AID 743218). Note: nearly all actives have a fitted effect of over 45% in size. Note: potency is the fitted concentration of half-maximal effect. The gist of the method: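 FXR-UAS-bla HEK 293T cells exposed to compounds for 16 h at 37C. Cytotoxicity read in the same wells by CellTiter-Glo luminescence after 30 min at room temperature, following the beta-lactamase FRET read.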

The target in assay [14] is Bile acid receptor (Homo sapiens) (UniProt Q96RI1). Nature of the assay: qHTS assay to identify small molecule agonists of the farnesoid-X-receptor (FXR) signaling pathway (AID 743220; active = well fitted activation curve with a large enough effect in the signal ratio in the repeat runs, not every such curve was filed as active; the % refers to the signal ratio). In short, it runs like this: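 Beta-lactamase reporter under UAS control in GeneBLAzer FXR HEK 293T cells (5000/well) measured with LiveBLAzer FRET substrate after 2 h at room temperature. Compound exposure lasted 16 h at 37C.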

A short description of assay [15]: qHTS assay to identify small molecule antagonists of the farnesoid-X-receptor (FXR) signaling pathway - cell viability counter screen (AID 743221; active = well fitted cell-killing curve with a large enough effect in the repeat runs, not every such curve was filed as active; note: nearly all actives have a fitted effect of over 50% in size; note: potency is the fitted concentration of half-maximal effect). The gist of the method:
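Cytotoxicity counter screen run in the FXR-bla reporter wells: HEK 293T cells exposed to compound with 50 uM (final) chenodeoxycholic acid for 16 h, 37 C, then viability measured by CellTiter-Glo luminescence after 30 min, room temperature.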

The target of assay [16] is Vitamin D3 receptor (Homo sapiens) (UniProt P11473). Nature of the assay: qHTS assay to identify small molecule agonists of the vitamin D receptor (VDR) signaling pathway (AID 743222; calls by dose curve). The gist of the method:
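VDR-bla cells plated 4 h at 37 C, then exposed to compounds for 16 h at 37 C. Beta-lactamase reporter activity measured by fluorescence after 2 h room-temperature loading with LiveBLAzer B/G FRET substrate.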

Assay [17] shares this target. Nature of the assay: qHTS assay to identify small molecule antagonists of the vitamin D receptor (VDR) signaling pathway (AID 743223; active = well fitted inhibition curve with a large enough effect in the signal ratio in the repeat runs, not every such curve was filed as active; the % refers to the signal ratio; note: potency is the fitted concentration of half-maximal effect). In short, it runs like this: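 Antagonist mode: compound added to VDR-bla cells alongside agonist 1alpha,25-dihydroxyvitamin D3 (3 nM final), incubation 16 h at 37C. Read-out is LiveBLAzer FRET fluorescence, 2 h at room temperature.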

Assay [18] in a line: qHTS assay for small molecule agonists of the antioxidant response element (ARE) signaling pathway - cell viability counter screen (AID 743203; calls by dose curve; note: nearly all actives have a fitted effect of over 55% in size; note: potency is the fitted concentration of half-maximal effect). In short, it runs like this:
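ARE-bla HepG2 cells were plated, rested 5 h at 37C/5% CO2, then exposed to compounds in DMSO for 16 h. Viability was read as CellTiter-Glo luminescence after 30 min at room temperature, in the same wells as the ARE screen.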

The target of assay [19] is Peroxisome proliferator-activated receptor gamma (Homo sapiens) (UniProt P37231). Nature of the assay: qHTS assay to identify small molecule antagonists of the peroxisome proliferator-activated receptor gamma (PPARg) signaling pathway (AID 743191; calls by dose curve; note: series mostly up to about 63 µM; nearly all actives have a fitted effect of over 30% in size). In short, it runs like this:
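Beta-lactamase reporter under UAS control in HEK293H PPARg-bla cells; compound treatment 17 h at 37C. Read-out: fluorescence intensity after 1 h room-temperature incubation with LiveBLAzer B/G FRET substrate.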

Aryl hydrocarbon receptor (Homo sapiens), sequence (P35869 whole entry, looked up): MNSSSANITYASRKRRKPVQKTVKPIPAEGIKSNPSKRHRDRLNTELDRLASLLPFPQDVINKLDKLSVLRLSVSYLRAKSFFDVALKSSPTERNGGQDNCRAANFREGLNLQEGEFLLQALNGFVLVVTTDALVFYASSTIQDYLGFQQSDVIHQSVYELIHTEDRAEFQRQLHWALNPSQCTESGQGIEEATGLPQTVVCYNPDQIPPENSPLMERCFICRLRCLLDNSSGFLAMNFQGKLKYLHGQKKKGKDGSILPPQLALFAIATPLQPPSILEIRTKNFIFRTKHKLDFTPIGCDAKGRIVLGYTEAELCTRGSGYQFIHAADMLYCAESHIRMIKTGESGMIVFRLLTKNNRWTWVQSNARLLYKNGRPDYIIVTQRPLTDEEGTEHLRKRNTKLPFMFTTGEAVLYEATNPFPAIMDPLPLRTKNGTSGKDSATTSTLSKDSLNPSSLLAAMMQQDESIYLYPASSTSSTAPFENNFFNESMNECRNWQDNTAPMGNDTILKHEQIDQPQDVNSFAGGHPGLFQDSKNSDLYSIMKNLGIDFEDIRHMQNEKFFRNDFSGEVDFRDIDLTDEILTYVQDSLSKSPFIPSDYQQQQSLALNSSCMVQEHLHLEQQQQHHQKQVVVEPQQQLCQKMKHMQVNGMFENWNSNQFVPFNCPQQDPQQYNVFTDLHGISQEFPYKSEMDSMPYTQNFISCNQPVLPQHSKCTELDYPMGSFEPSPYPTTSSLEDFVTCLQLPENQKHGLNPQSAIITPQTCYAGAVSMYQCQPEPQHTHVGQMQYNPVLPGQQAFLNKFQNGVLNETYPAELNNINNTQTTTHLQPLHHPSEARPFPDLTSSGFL
Peroxisome proliferator-activated receptor gamma (Homo sapiens), sequence (P37231 whole entry, looked up): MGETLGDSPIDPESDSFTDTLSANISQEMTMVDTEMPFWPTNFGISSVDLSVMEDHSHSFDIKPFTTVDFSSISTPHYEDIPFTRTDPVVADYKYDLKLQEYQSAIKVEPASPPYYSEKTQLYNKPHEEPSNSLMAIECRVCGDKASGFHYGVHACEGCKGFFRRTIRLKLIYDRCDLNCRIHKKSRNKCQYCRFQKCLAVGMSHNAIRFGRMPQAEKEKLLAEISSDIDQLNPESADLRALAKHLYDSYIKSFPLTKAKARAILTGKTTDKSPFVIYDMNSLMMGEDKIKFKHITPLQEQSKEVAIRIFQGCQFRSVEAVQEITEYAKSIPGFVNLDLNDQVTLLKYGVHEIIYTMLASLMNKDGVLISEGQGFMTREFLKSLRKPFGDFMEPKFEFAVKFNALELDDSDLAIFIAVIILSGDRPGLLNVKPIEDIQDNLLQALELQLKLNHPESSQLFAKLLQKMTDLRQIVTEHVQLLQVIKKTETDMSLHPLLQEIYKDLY
Vitamin D3 receptor (Homo sapiens), sequence (P11473 whole entry, looked up): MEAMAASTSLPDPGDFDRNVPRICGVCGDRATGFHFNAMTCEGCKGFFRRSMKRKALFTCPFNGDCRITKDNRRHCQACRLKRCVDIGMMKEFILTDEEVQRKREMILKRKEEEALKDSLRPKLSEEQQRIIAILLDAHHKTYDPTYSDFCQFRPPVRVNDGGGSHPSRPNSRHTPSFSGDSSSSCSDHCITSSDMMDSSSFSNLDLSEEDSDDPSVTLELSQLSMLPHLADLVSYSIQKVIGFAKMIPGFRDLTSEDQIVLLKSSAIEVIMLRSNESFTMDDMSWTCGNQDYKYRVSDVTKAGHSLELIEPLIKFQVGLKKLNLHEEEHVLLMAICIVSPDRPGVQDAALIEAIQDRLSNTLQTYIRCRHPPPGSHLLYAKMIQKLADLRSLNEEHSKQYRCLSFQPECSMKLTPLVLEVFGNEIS
Peroxisome proliferator-activated receptor delta (Homo sapiens), sequence (Q03181 whole entry, looked up): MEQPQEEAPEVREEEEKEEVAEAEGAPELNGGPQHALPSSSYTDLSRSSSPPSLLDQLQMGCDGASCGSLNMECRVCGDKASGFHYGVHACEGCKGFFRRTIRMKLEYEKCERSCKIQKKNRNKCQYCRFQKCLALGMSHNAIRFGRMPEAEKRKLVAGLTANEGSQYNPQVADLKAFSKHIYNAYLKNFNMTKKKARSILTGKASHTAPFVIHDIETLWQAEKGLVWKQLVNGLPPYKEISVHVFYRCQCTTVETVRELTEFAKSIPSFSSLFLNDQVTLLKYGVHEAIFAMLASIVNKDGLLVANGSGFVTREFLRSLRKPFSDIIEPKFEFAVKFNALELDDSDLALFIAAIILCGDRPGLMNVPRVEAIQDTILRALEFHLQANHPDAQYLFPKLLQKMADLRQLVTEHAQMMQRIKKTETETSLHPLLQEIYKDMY
Bile acid receptor (Homo sapiens), sequence (Q96RI1 whole entry, looked up): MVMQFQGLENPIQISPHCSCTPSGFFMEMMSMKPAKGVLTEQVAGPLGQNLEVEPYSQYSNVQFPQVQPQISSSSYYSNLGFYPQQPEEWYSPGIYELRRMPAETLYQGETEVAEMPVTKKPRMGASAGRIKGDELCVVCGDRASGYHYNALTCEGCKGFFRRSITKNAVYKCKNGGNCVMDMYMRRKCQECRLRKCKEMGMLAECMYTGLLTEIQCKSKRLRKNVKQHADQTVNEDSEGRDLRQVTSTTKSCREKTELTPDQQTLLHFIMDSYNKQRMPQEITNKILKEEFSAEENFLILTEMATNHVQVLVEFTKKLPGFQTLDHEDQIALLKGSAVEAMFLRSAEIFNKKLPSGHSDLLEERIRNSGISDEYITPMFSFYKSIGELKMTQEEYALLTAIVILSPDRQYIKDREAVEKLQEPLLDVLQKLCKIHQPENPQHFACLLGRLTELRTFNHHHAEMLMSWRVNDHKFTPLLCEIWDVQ

Take `c1ccc2sc(SNC3CCCCC3)nc2c1`: the Potency result in assay [1], in assay [3], in assay [4], in assay [5], in assay [7] and in assay [9] was “inactive” in each case. For the same molecule, the Potency entry in [11], in assay [12], in assay [13], in [15] and in assay [17] was “inactive” each time. The Potency in assay [2] was 23.7 µM (active) and 34 µM (active) and 30.6 µM (active); in assay [6] it was 9.69 µM (active); in assay [8], 13.3 µM (active). In addition, the call in [10], in assay [14] and in assay [16] was inactive.
Consider `CCOC(=O)NC(O)C(Cl)(Cl)Cl` (configuration not stated), for which the Potency result in [1], in [2], in [3], in assay [4], in [5] and in assay [18] was “inactive” in each case. Besides, the Potency result in [9], in [11], in assay [13] and in assay [15] was “inactive” throughout. Moreover, the molecule was called inactive in assay [14] and in [16].
As to `CC(C)c1ccc(NC(=O)N(C)C)cc1`, the Potency result in [1], in assay [3], in assay [19], in assay [5], in assay [18] and in assay [9] was “inactive” throughout. Also, the Potency result in assay [11], in assay [12] and in [13] was “inactive” each time. The Potency in assay [2] was 68.5 µM (active). The call in [10] and in [16] was inactive.
In the case of `C[CH2][Hg][S]c1ccccc1C(=O)O`, the Potency was 5.96 µM (active) and 1.09 µM (active) in assay [1]; 16.8 µM (active) and 6.86 µM (active) in [3]; 2.45 µM (active) and 8.41 µM (active) in assay [5]; 1.72 µM (active) and 5.96 µM (active) in assay [18]; 19.5 µM (active) and 15 µM (active) in assay [7]; 2.19 µM (active) and 1.68 µM (active) in assay [11]. Moreover, the Potency in [13] was 1.55 µM (active) and 2.66 µM (active); in assay [15], 6.92 µM (active) and 4.22 µM (active); in [17], 3.38 µM (active). Besides, the Potency entry in assay [2] is “inactive”. The molecule was classed as inactive in [16].
`C[C@]12C=CC3=C4CCC(=O)C=C4CC[C@H]3[C@@H]1CC[C@@H]2O`: the Potency entry in assay [1], in assay [2], in assay [3], in [5], in assay [18] and in assay [13] was “inactive” each time. In addition, the Potency result in [15] is “inactive”. Besides, in assay [6], the Potency is 6.07 µM (active).
Take `NC(=O)CF`: the Potency result in assay [1], in assay [2], in [3], in assay [19], in [5] and in assay [6] was “inactive” in each case. For the same molecule, the Potency entry in assay [18], in assay [7], in [8], in [9], in [11] and in [13] was “inactive” throughout. Further, the Potency result in [15] is “inactive”. Besides, the call in [16] was inactive.
As to `COC(=O)Cc1ccccc1`, the Potency entry in assay [1], in assay [2], in [3], in assay [4], in assay [6] and in assay [7] was “inactive” throughout. For the same molecule, the Potency result in assay [8], in [9], in [11], in [12], in [13] and in assay [15] was “inactive” throughout. Moreover, the molecule was classed as inactive in assay [10] and in assay [16].
Regarding `CCOP(=S)(OCC)Oc1ccc(S(C)=O)cc1` (configuration not stated), the Potency result in assay [1], in assay [3], in assay [19], in [5], in assay [6] and in [7] was “inactive” each time. The Potency result in [9], in [11], in [12], in assay [13], in assay [15] and in [17] was “inactive” in each case. The Potency in assay [2] is 10.9 µM (active). Moreover, the result in assay [10] and in [16] was inactive.
In the case of `COC1=CC(=O)O[C@@H](/C=C/c2ccc3c(c2)OCO3)C1`, the Potency result in assay [1], in assay [3], in [19], in assay [5], in [18] and in assay [7] was “inactive” throughout. Moreover, the Potency result in assay [8], in [9], in assay [11], in [12], in assay [13] and in [15] was “inactive” each time. Also, the Potency in assay [2] is 0.414 µM (active). Moreover, the molecule was classed as inactive in assay [10].
